target: FZD1; test: pooled miR-30 sensor sort-seq; sequence = guide strand; conditions: shRNA
Further: reference of the scale not given here.

Row | Sequence | sensor-assay potency score (higher = more potent)
1 | TTGTCATTACACACCACTCGGT | -0.649
2 | TTGCTGGTCCAGAACTCTGGAA | -1.24
3 | ATGAAGACCGTGAAGTCCGGGC | -0.0414
4 | TGTCATTACACACCACTCGGTC | -0.427

target: FZD4; test: as above; conditions: shRNA

Row | Sequence | sensor-assay potency score (higher = more potent)
5 | TACAGTACTGAGAACACCCCAA | 0.428
6 | TATTATAGCACATACTGAGAAA | -1.2
7 | TTGACTGAAAGACACATGCCGC | -0.778
8 | TCAGTCTTTCTAACTTGTCTGT | -0.388
9 | TTTTAGTAGAATTTCCTCCAAA | -0.591
10 | TTTGCTATCTGAAAGACCCAGT | 0.327
11 | TATCAGTGAACTCCTTGGCTGA | -0.901
12 | TCTTTCTAACTTGTCTGTCTTT | -0.962
13 | AACTTGTCTGTCTTTGTCCCAT | 0.289
14 | TAACAGGCAATCACACACGTTG | -0.53
15 | TTGGTTTCCAACATAGCACAAG | -0.766

target: FZD5; test: as above; conditions: shRNA

Row | Sequence | sensor-assay potency score (higher = more potent)
16 | TCCAGCTTGTCCGTCTTGGTGC | -1.11
17 | TAGGAAGAAGCGCAGGTCCGGC | -0.902
18 | TAGAGCAGCGTGAAGATGCCGA | 0.0125
19 | TCCATGTCGATGAGGAAGGTGG | -1.25
20 | TTCCATGTCGATGAGGAAGGTG | -0.703
21 | TTCTCCAGCTTGTCCGTCTTGG | -0.54
22 | TCTCGCGGTAGTGCTGCTCGTA | -1.3
23 | TAGAGCATAGGAAGAAGCGCAG | -0.267
24 | AGGAGCAGCAGCAACAGCGAGG | -2.13
25 | TACTTGAGCATGAGCACCCAGT | -0.921
26 | TAGCAGGCCACCACAATGCTGG | -0.787
27 | TTGATGACGCTGCGGATGCGGA | -1.12

target: FZD8; test: as above; conditions: shRNA

Row | Sequence | sensor-assay potency score (higher = more potent)
28 | TAAGACACGGAGCTCGCCGTGC | -0.78
29 | TTGATGACCGAGCGGATGCGGA | -1.04
30 | ATAATTAAGACATTTCTTGTTT | 0.00747
31 | TTATATCTGTTCTTACAGGGGT | -0.138
32 | TTGTAGTCCATGCACAGCGTGT | -1.01
33 | TGTTGCTTGATGACCGAGCGGA | -0.353
34 | TTCTTGTAGTCCTCTAGGCAGA | -1.02
35 | TATATCTGTTCTTACAGGGGTA | -0.151
36 | TGTAGGTGTAGTTGTAGCCGAT | -0.983
37 | TACTTGAGCATGAAGACGGCGT | 0.273
38 | TTTACTTAAGGCATTTGCCTGG | 0.501
39 | TATCATGCTAATAGCAATCAAC | -0.951

From the OligoGym collection
